Bioassay records deposited in PubChem by National Center for Advancing Translational Sciences (NCATS).
Sm TGR block: blocks Schistosoma mansoni thioredoxin glutathione reductase; Q962Y6; purified TGR, DTNB reduction, TNB absorbance 405 nm; Potency, µM (series often up to 114 µM), hits mostly inhibitors; hit rate 3% among 360,000; AID 485364; also: nearly all actives have a fitted effect of over 60% in size
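Kinetic colorimetric format: TGR-catalysed, NADPH-driven DTNB reduction monitored via TNB absorbance. Enzyme dispensed at 20 nM; compound exposure 15 min at room temperature before reaction start.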
Pf growth 96h: inhibits malaria parasite growth, 96 h | hit rate 6.9% among 320,000 | AID 504834 | P. falciparum luciferase reporter growth, 96 h | Potency, µM (titrated, usually from 28.7 µM), usual class: inhibitors
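Readout is luminescence from an integrated firefly luciferase in P. falciparum. Red cells, 2% hematocrit and 0.05% parasitemia final, were cultured with compound through two parasite generations (96 hours) at 37 C, 5% CO2.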
SARS PLpro yeast: SARS-CoV PLP inhibition in yeast; S. cerevisiae expressing SARS-CoV PLpro, growth rescue; Potency, µM (titrated, usually from 32.9 µM), usual class: activators; hit rate 0.19% among 330,000; calls by dose curve; also: nearly all actives have a fitted effect of over 55% in size
Pf growth 48h: P. falciparum growth inhibition at 48 hours (one generation). P. falciparum luciferase growth in erythrocytes, 48 h. Potency, µM (highest dose often 28.7 µM), actives largely listed as inhibitors. hit rate 5.9% among 310,000. AID 504832
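Here the parasites carry a stable luciferase gene and grow inside erythrocytes in Albumax-based RPMI medium with compound for one erythrocytic cycle. Activity is scored as loss of luminescent signal.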
Numbers stand for hits; - = inactive; ? = inconclusive; . = no result given; ! = a repeat was not active; [ ] = dose if it differs, or a comment. Only some compounds are listed: those with a hit (about 12% of all), similar ones and a draw of the others. Unless noted, calls follow the shape of the dose curve; as a rule, active = well fitted curve in the direction sought with a large enough effect; inconclusive = small, poorly fitted or top-dose-only effect, or another doubt; inactive = no such curve, though single readings can be large; an effect the other way counts as inactive or inconclusive.

SMILES	Sm TGR block	Pf growth 96h	SARS PLpro yeast	Pf growth 48h
COC(=O)C1=C(c2cccc(OCc3ccccc3)c2)C[C@@H]2CC[C@H]1N2C(=O)NCCCc1ccccc1	-	?	-	9.3µM
C/C(=N\Nc1nc2ccccc2[nH]1)c1ccc(Cl)s1	-	?	-	0.93µM
CN(C)c1ccc(SC#N)cc1	-	2.9µM	-	6.6µM
Cc1ccc(-c2noc(CCC(=O)NC3CCCc4ccccc43)n2)cc1 (stereo unspecified)	-	1.7µM	-	-
COc1ccc(-n2nc3c(N4CCC(C(=O)N5CCCCCC5)CC4)nnc(C)c3c2C)cc1	-	?	-	?
CCNc1nc(N)nc(Oc2ccc(OCC(=O)OC)nn2)n1	-	.	.	.
Oc1c(CNc2ccccc2)cc(COCc2ccccc2)c2cccnc12	2.8µM	3.3µM	4.5µM!	1.2µM
COc1ccc(CNC(=O)COC(=O)[C@H](Cc2ccccc2)NC(=O)c2cccs2)cc1	.	.	-	.
Cc1ccc(NS(=O)(=O)c2cc(OCC(N)=O)c(C)cc2Cl)cc1C	-	?	-	11.7µM
Cc1ccc(N(Cc2ccccc2)C(=O)c2cccc(F)c2)cc1	?	-	-	-
O=C(CCc1nc2ccccc2[nH]1)Nc1ccc2c(c1)OCCO2	-	1.04µM	-	-
O=C(Cc1nc2ccccc2[nH]1)c1ccc(Cl)cc1	-	?	-	2.3µM
CCCC(=O)NCC1(N(C)C)CCCCC1	-	.	.	.
C[C@@H](NC(=O)[C@@H]1Cc2ccccc2CN1)C(=O)Nc1ccc2c(c1)OCO2	-	?	-	-
Cc1ccc(OCCCn2ccnc2)c([N+](=O)[O-])c1	-	6.57µM	-	-
O=c1[nH]c2ccc(NCc3ccc(-c4cccc(Cl)c4)o3)cc2[nH]1	-	.	.	.
O=C1CC(c2nc(-c3ccc(Cl)cc3)no2)CN1c1ccc2c(c1)OCCO2 (stereo unspecified)	-	.	.	.
COc1ccccc1NC(=O)/C=C/c1ccc(OC)c(S(=O)(=O)N2CCOCC2)c1	-	-[5.75 µM]	-	13µM
O=[N+]([O-])c1ccc(NC(=S)N2CCN(c3ccc(F)cc3)CC2)cc1	-	-	?	-
CCc1cccc(NC(=O)c2oc3ccc4c(c3c2C)C(=O)CC(C)(C)O4)c1	-	.	.	.
O=C(CSc1nnc(-c2ccccc2Br)o1)N1CCc2ccccc2C1	-	3.3µM	-	-
COC(=O)C1=C(C)N(Cc2ccccc2)C(=S)N[C@H]1c1ccc(Br)cc1	-	-	-	?
NCc1ccccc1	-	-	.	-
Cc1cc(Cl)c(S(=O)(=O)N2CCSCC2)cc1OCC(=O)NC1CCCCC1	-	-	-	.
CC1CN(S(=O)(=O)c2cccc(C(=O)OCC(=O)NCc3ccccc3)c2)CC(C)O1 (stereo unspecified)	-	?	-	?
SMILES	Sm TGR block	Pf growth 96h	SARS PLpro yeast	Pf growth 48h
CC(=O)c1ccc(NS(=O)(=O)Cc2ccc(Cl)cc2)cc1	-	.	-	-
COC(=O)C(O)(c1ccc2c(c1)CCCN2)C(F)(F)F (stereo unspecified)	-[11.4 µM]	8.3µM	-	.
COc1ccccc1N=C1NC(=O)/C(=C/c2ccc(N(C)C)cc2)S1	-	?	-	0.093µM
Cc1ccc(C)c(N2CCN(C(=O)c3cc4c(=O)n(Cc5ccco5)ccc4nc3C)CC2)c1	39.8µM	.	.	.
Cc1ccc(CN(C)C(=O)c2c(C)nn(-c3ccccc3)c2C)cc1	-	-	-	-
O=C1CC(Nc2ccc(N3CCOCC3)cc2)C(=O)N1C1CCCCC1 (stereo unspecified)	40µM	.	-	-
COc1ccc(CCC(=O)Nc2cc(Cl)ccc2N2CCN(C)CC2)cc1	-	4.65µM	-	7.38µM
C[n+]1cccc(/C=N/NC(=O)CC23CC4CC(CC(C4)C2)C3)c1	-	0.59µM	-	?
COc1ccc(Nc2nnc(SCC(=O)c3cc(C)n(CC4CCCO4)c3C)s2)cc1 (stereo unspecified)	-	.	-	5.9µM
Cc1ccc2nc(N(CCCN(C)C)C(=O)c3ccc4c(c3)CCCC4)sc2c1	-	1.9µM	-	10µM
COc1ccc(NC(=O)C2CCN(S(=O)(=O)c3ccc4c(c3)NC(=O)C(C)S4)CC2)cc1 (stereo unspecified)	-	-	-	9.3µM
CN/N=C(\Cc1nc2ccccc2[nH]1)c1ccc([N+](=O)[O-])cc1	-	?	-	?
